Here are results for 86 compounds from article PMC4336329 (PLoS ONE, 2015).

In all, about 310,000 compounds went through this assay and about 14,000 (4.5%) showed an effect of 50% or more. The effect is printed as a negative number. Many of the other results were omitted from the sample, so strong results are more common in it than they were.
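Further: peak tail current of the secondary pulse compared with the same well before compound.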

Sequence of human ether-à-go-go-related gene (hERG) potassium channel (Q12809 whole entry, looked up): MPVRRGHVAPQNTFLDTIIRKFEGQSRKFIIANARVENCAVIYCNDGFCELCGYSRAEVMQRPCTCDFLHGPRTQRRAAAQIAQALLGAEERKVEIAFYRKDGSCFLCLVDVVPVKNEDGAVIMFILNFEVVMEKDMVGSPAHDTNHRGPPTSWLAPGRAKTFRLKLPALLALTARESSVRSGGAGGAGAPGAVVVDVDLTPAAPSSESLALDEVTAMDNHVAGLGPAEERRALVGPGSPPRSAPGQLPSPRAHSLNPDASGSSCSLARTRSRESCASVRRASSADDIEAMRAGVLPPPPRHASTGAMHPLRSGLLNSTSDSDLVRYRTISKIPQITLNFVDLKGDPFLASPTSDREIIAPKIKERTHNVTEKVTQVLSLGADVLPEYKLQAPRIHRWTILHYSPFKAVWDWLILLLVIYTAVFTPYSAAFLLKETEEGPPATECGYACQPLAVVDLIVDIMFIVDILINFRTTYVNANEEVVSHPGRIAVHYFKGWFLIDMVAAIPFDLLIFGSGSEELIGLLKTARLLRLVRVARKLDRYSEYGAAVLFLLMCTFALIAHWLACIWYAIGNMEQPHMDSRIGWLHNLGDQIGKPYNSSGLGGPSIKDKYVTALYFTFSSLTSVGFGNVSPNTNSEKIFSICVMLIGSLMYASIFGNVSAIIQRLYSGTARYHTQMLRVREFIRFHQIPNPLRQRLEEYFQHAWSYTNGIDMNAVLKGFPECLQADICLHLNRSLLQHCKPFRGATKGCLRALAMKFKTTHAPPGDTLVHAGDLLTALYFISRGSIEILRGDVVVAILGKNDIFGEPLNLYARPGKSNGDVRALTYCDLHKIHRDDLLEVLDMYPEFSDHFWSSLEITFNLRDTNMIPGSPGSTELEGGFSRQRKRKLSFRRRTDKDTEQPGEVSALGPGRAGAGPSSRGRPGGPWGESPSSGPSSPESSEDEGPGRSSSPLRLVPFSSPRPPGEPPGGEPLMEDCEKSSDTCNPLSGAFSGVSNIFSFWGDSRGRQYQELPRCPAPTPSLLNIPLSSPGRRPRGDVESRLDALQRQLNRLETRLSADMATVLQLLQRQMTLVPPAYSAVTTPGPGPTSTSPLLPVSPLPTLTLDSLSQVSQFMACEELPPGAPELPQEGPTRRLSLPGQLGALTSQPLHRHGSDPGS

The test has as its target human ether-à-go-go-related gene (hERG) potassium channel (human, UniProt Q12809). Nature of the test: primary screen, population patch clamp on CHO cells stably expressing hERG; higher = less effect of the substance.
For the compound `O=[N+]([O-])c1ccc(-c2nc3ccc([N+](=O)[O-])cc3[nH]2)cc1`, the “hERG current change (%, negative = inhibition) at 10uM” value is on record as -27.9%. To `Cn1c2c(c(=O)c3ccccc31)CCCC2` belongs -4.88%; to `CCOC(=O)C1(CCOC)CCN(Cc2cnc(-c3cccc(C)c3)nc2)CC1`, -5.81%.

`Cc1ccccc1-n1ncc2c1CC(C)(C)CC2NC(=O)c1cn[nH]c1C` (centres unmarked): the “hERG current change (%, negative = inhibition) at 10uM” value is reported as -6.22%.

Turning to `CCN(CC)CCCn1c2c(c(SCC(=O)Nc3ccc(C)c(F)c3)nc1=O)CCC2`, the “hERG current change (%, negative = inhibition) at 10uM” value is listed as -64.5%.

`COc1ccccc1N1CCN(C(=O)C(=O)c2c[nH]c3ccccc23)CC1`: the “hERG current change (%, negative = inhibition) at 10uM” value stood at 0.156%. To `COc1ccc(NC(C)=O)cc1NC(=O)CN1CCN(c2ccccn2)CC1` belongs 10.3%. The value for `O=C(/C=C/c1cn(CC(O)CN2CCCCCC2)c2ccccc12)c1cccs1` (centres unmarked) was -75.2%; that for `CCn1c(=O)c2c(cnn2C)c2ccccc21` was 2.58%; that for `C/C(=N\NC(=O)c1ccccc1O)c1cccc(NC(=O)c2ccccc2)c1` was -0.335%. With `CCOc1cc2[nH]c(=S)n(C3CCN(Cc4ccccc4)CC3)c(=O)c2cc1OCC`, the “hERG current change (%, negative = inhibition) at 10uM” value is listed as 17.6%.

As to `CCCCN(C(=O)CN1CC(C)OC(C)C1)c1c(N)n(CC(C)C)c(=O)[nH]c1=O` (centres unmarked), the “hERG current change (%, negative = inhibition) at 10uM” value is reported as 9.06%.

With `CCCN(CCC)CCCNC(=O)c1ccc(CS(=O)(=O)c2c(Cl)cccc2Cl)o1`, the “hERG current change (%, negative = inhibition) at 10uM” value is given as -73.1%.

For the compound `O=C1CC2(CCN(C(=O)c3ccccc3Cl)CC2)Oc2ccccc21`, the “hERG current change (%, negative = inhibition) at 10uM” value is recorded as -72.7%. The value for `Cc1nn(CC(=O)N2CCN(S(=O)(=O)c3ccccc3)CC2)c(C)c1[N+](=O)[O-]` was -10%; that for `N#Cc1c(NCCCO)nc(NCc2ccccc2)c2c1CCN(Cc1ccccc1)C2` was -43.4%; that for `CCOC(=O)c1c(Nc2ccccc2N)cc(C)nc1C` was -13.9%. The value for `N#Cc1ccccc1NC(=O)CSC1=Nc2ccccc2C2CC=NN12` (centres unmarked) was 1.95%; that for `O=C(CSc1nnc(-c2ccco2)o1)NCC(=O)c1ccccc1` was -4.72%; that for `CCn1c(NCc2ccco2)nc2ccccc21` was 2.38%. To `O=C(c1ccco1)N1CCN(c2nc3ccsc3c(=O)s2)CC1` belongs -79%; to `COc1cccc(-n2ccnc2SCC(=O)Nc2nccs2)c1`, -6.22%; to `COc1ccc(-[n+]2c(-c3ccccc3)cc(-c3ccc(C)cc3)cc2-c2ccccc2)cc1.[O-][Cl+3]([O-])([O-])[O-]`, -77.7%. Turning to `Cn1c(CN2CCOCC2)nc2cc(NC(=O)c3ccc(F)cc3)ccc21`, the “hERG current change (%, negative = inhibition) at 10uM” value is -12.5%. To `CN(O)/C=c1/ccc2c(n1)C(=O)C=CC=2` belongs -8.33%; to `Cl.c1ccc(CNc2c3c(nc4ccccc24)CCC3)cc1`, -75.3%; to `Cc1cccc(CSc2ccc3nnc(-c4cccnc4)n3n2)c1`, -66.5%. To `O=C1C=C(Nc2cccc(Cl)c2)CC(c2ccco2)C1` (centres unmarked) belongs -4.15%.

For the compound `COC(=O)c1ccc2c(=O)n(CCN3CCOCC3)c(SCC(=O)Nc3ccccc3Cl)nc2c1`, the “hERG current change (%, negative = inhibition) at 10uM” value is -33.4%. To `Cc1cccc(OCCCCc2c(C)n[nH]c2C)c1C` belongs 9.64%.

Consider `COc1ccc(C(=O)N2CCC(N3CCN(c4ccccc4)CC3)CC2)cc1.O=C(O)C(=O)O`, for which the “hERG current change (%, negative = inhibition) at 10uM” value was -57.6%. Turning to `Cc1cccn2c(=O)c3cc(C(=O)N4COCC4(C)C)sc3nc12`, the “hERG current change (%, negative = inhibition) at 10uM” value is 0.269%. The value for `CCCCCCn1c(SCCN2CCOCC2)nc2c1c(=O)[nH]c(=O)n2C` was -74.6%. The value for `COc1ccc(C(=O)c2c[nH]c(C(=O)NCCCn3ccnc3)c2)cc1` was 0.775%; that for `O=C(NC1CCCCC1)C(c1ccco1)N(Cc1cccnc1)C(=O)C1COc2ccccc2O1` (centres unmarked) was -18.8%; that for `Cn1cc(CN2CCCC(C(=O)c3nccn3C)C2)c(-c2cccc(Cl)c2)n1` (centres unmarked) was -31.1%.

In the case of `O=C(COC(=O)CCc1c[nH]c2ccccc12)NCc1ccc2c(c1)OCO2`, the “hERG current change (%, negative = inhibition) at 10uM” value was 13.2%.

Regarding `CC(=O)C1=C(C)NC(SCC(N)=O)=C(C#N)C1C` (centres unmarked), the “hERG current change (%, negative = inhibition) at 10uM” value is recorded as 8.65%. The value for `CCC(Oc1ccccc1)C(=O)Nc1cc(Cl)ccc1-n1cncn1` (centres unmarked) was -14.1%. The value for `O=C(/C=C/c1ccc2c(c1)OCO2)Nc1cc(S(=O)(=O)N2CCOCC2)ccc1N1CCOCC1` was -55.9%; that for `O=C1CS/C(=N/N=C/c2ccccc2)N1c1ccc(O)cc1` was 17.6%. The value for `O=C(CSc1ccc(Cl)cc1)Nc1ccccc1N1CCN(C(=O)c2ccc(Cl)cc2)CC1` was -10.7%. `COc1ccc(CN(CC(=O)NCc2ccc(F)cc2)C(=O)c2ccco2)cc1`: the “hERG current change (%, negative = inhibition) at 10uM” value is listed as -61.7%. To `Cc1ccc(C2=NN(CC(=O)O)C(=O)CC2)cc1` belongs -51.4%; to `Oc1c(Cl)cc(Cl)cc1/C=N/c1nccs1`, -11.8%. The value for `Fc1cccc(Cl)c1CSc1ccc2nnc(-c3ccccn3)n2n1` was -13.5%; that for `COc1cccc(CN2C(=O)CCC2(C)C(=O)NC2CCCCCC2)c1` (centres unmarked) was -11.7%.

In the case of `COc1cc(OC)c2c(C)cc(=O)oc2c1C(CCN1CCOCC1)c1ccc2c(c1)OCO2` (centres unmarked), the “hERG current change (%, negative = inhibition) at 10uM” value is on record as -68.4%. On to `CC(=O)Nc1ccc(CN2CCN(CC(C)C)C(CCO)C2)cc1` (centres unmarked), for which the “hERG current change (%, negative = inhibition) at 10uM” value is recorded as 2.2%. To `O=C(CSC1=Nc2ccccc2C2=NC(CC(=O)NCc3ccco3)C(=O)N12)NCC1CCCO1` (centres unmarked) belongs 7.92%; to `Cc1cc(C(=O)CN2CCN(CC(=O)Nc3ccc(F)cc3)CC2)c(C)n1C1CC1`, -74.5%. The value for `Cc1ccc(Cn2c(N3CCN(C)CC3)nc3c2c(=O)[nH]c(=O)n3C)cc1` was -14.9%. Take `Cc1cccc(C)c1NC(=S)N(CCCN1CCN(C)CC1)Cc1cccs1`: the “hERG current change (%, negative = inhibition) at 10uM” value is listed as -47.8%. For the compound `Cc1ccccc1-n1c(SCC(=O)NCc2cccs2)nc2ccccc2c1=O`, the “hERG current change (%, negative = inhibition) at 10uM” value was -17.4%. The value for `C=CCn1cc(C(=O)NCCCOC)c(=O)c2cc(S(=O)(=O)N3CCC(C)CC3)ccc21` was -32.9%. The value for `O=C(CN1CCN(c2ccc(F)cc2)CC1)Nc1nccs1` was -1.39%; that for `O=C1CCCC(O)=C1N=Nc1c(Cl)cc(Cl)cc1Cl` was 7.14%. To `CCc1ccc2[nH]c(=O)c(CN(Cc3ccco3)C(=S)NCC3CCCO3)cc2c1` (centres unmarked) belongs -19%; to `Cc1cccn2c(CNCC3OCCc4ccccc43)c(C(=O)N3CCCCC3)nc12` (centres unmarked), -19.5%; to `Cc1nc2cc(NC(=O)N3CCC(c4ccccc4)C3)ccc2n1C` (centres unmarked), -52.4%.

Turning to `C/C(=N\N1CCN(Cc2ccccc2)CC1)c1ccco1`, the “hERG current change (%, negative = inhibition) at 10uM” value was determined as -1.45%. Take `COc1ccc(Nc2nc(N)c([N+](=O)[O-])c(N3CCCC3)n2)cc1`: the “hERG current change (%, negative = inhibition) at 10uM” value is -22.8%. As for `Clc1ncccc1-c1nnn(-c2ccccc2)n1`, the “hERG current change (%, negative = inhibition) at 10uM” value is listed as 15.1%. The value for `Cc1onc(-c2ccccc2)c1CNS(=O)(=O)c1cccc(Cl)c1` was -7.19%; that for `Cc1c(C(=O)NCc2ccccn2)sc2nc(-c3ccccc3)cn12` was -18.6%. The value for `COCCn1c(SC(C)C(=O)NCC2CCCO2)nc2sc3c(c2c1=O)CCC3` (centres unmarked) was -8.18%; that for `NC(=O)CSc1nc2ccccc2c(=O)n1Cc1ccco1` was -36%; that for `Cc1cc(OCC(=O)NCC(O)c2ccccc2)c2c3c(c(=O)oc2c1)CCCC3` (centres unmarked) was 12.1%.

As to `CC1CC(C)CN(CCCNC(=O)c2ccc(CS(=O)(=O)Cc3cccc(Cl)c3)o2)C1` (centres unmarked), the “hERG current change (%, negative = inhibition) at 10uM” value is recorded as -69.1%.

`O=C1CSC(c2ccc(F)cc2)N1c1nc2ccccc2s1` (centres unmarked): the “hERG current change (%, negative = inhibition) at 10uM” value is -20.8%. Regarding `CCOc1ccc(CC(=O)N2CCN=C2SCc2ccc([N+](=O)[O-])cc2)cc1`, the “hERG current change (%, negative = inhibition) at 10uM” value was 5.05%. For `COC/C=C/C1=CC2=CC(=O)C(C)(OC(=O)c3cnc4ccccc4n3)C(=O)C2=CN1Cc1ccco1` (centres unmarked), the “hERG current change (%, negative = inhibition) at 10uM” value stood at 0.0609%. In the case of `O=C(NCCCN1CCCCCC1)c1cc2c(=O)oc3ccccc3c2s1`, the “hERG current change (%, negative = inhibition) at 10uM” value is -60.5%. The value for `Cc1cccc(N2CCN(CC(=O)Nc3ccc(-n4cnnn4)cc3)CC2)c1C` was 12.8%; that for `O=C(COc1ccccc1C(=O)Nc1ccccc1)NCCc1ccccc1` was 34.4%; that for `CCN1CCN(CC(O)COc2ccc(Cl)cc2)CC1.Cl` (centres unmarked) was -36.2%. To `Cc1cc(C)c2[nH]c(O)c(N=NC3=NC(=O)CS3)c2c1` belongs -19.6%; to `C/C(=C\C(=O)N1CCc2ccccc21)C(=O)O`, 18.5%. The value for `CCOc1ccc(NC(=O)Cn2nnc(C(=O)NCc3cccs3)c2N)cc1` was 13.8%; that for `OCC[C@H]1C[C@@H](O)[C@H](O)[C@]2(Cc3ccccc3CCO2)O1` was -0.537%. Regarding `CN(C)C=O.O=C(OCC(=O)N1CCCc2ccccc21)C1CCN(S(=O)(=O)c2cccs2)CC1`, the “hERG current change (%, negative = inhibition) at 10uM” value was -71.1%. On to `CCCP(=O)(CC(=O)N(CC)CC)c1ccccc1` (centres unmarked), for which the “hERG current change (%, negative = inhibition) at 10uM” value is 12%. With `N#Cc1nc(COc2cccc(Cl)c2)oc1N1CCCC1`, the “hERG current change (%, negative = inhibition) at 10uM” value is on record as -47.5%.

As for `CC1CCCCN1CCNC(=O)c1ccc2c(=O)n(CCc3ccccc3)c(=O)[nH]c2c1` (centres unmarked), the “hERG current change (%, negative = inhibition) at 10uM” value is -38.7%. With `Cc1cc(NC(=O)CSCC(=O)N(C)Cc2ccc(Cl)c(Cl)c2)no1`, the “hERG current change (%, negative = inhibition) at 10uM” value is -9.94%. To `CC12CCC(C(=O)n3c1nc1ccccc13)C2(C)C` (centres unmarked) belongs -3.14%.
